Results taken from PubChem BioAssay AID1053126 (Broad Institute, 2014).
Results with a measured potency or affinity are listed apart. A number with no mark means an inactive call.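 How the source made its calls: active means cell killing with a fitted half-effect concentration at or below twice the top valid dose; inconclusive means flat curve with 30 to 70 percent drop, or poor fit; inactive means the rest.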

Assay: viability loss in HEK293T kidney cells – cell-based, ATP luminescence, cherry-pick, set 6, cytotoxicity control, dose response (AID 1053126);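 further: 0% = neutral control wells and -100% = mitoxantrone 10 µM positive control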
Conditions: CellTiter-Glo ATP luminescence, 72 h; series mostly up to 26 µM; activity change, negative = cytotoxicity: at the top concentration

Row | SMILES | activity change, negative = cytotoxicity
1 | O=C(O)c1[nH]c2ccccc2c1C(c1cc(Br)ccc1O)c1c(C(=O)O)[nH]c2ccccc12 | 25.2%
2 | O=C(Cc1csc(-c2ccccc2)n1)NCc1ccccc1F | 9.15%
3 | Cc1cc(CNC(=O)c2ccc3c(c2)OCO3)c2ccccc2n1 | -7.76%
4 | Cc1oc(/N=C/c2ccc(F)cc2)c(C#N)c1C | -3.38%
5 | CCC(C)n1c(=N)c(C#N)cc2c(=O)n3cccc(C)c3nc21 (stereo not drawn) | -16.5%
6 | Cc1ccc(S(=O)(=O)CCC(=O)OCC(=O)Nc2cccc(S(=O)(=O)N3CCCCC3)c2)cc1 | -10.6%
7 | Cc1ccc(NC(=O)Nc2ccnc(-c3cccnc3)n2)cc1 | -11.9%
8 | CC(C)C(=O)Nc1sc2c(c1C(N)=O)CCN(Cc1ccccc1)C2 | 6.18%
9 | Cc1ccc(C(=O)OCC(=O)Nc2c(C)nn(-c3ccccc3)c2C)c(O)c1 | 25.2%
10 | CCOc1ccc2nc(NCCCNC(=O)c3cc(OC)c(OC)c(OC)c3)c(C#N)cc2c1 | -13.6%
11 | O=C(O)c1ccc(N/N=C/c2ccc(-c3ccccc3Cl)o2)cc1 | -11.7%
12 | CN1CCc2c(sc(NC(=O)Cc3ccccc3)c2C#N)C1 | -7.9%
13 | N#C/C(=C\c1ccco1)C(=O)Nc1cccc2ncccc12 | 6.1%
14 | CSC1=NSC2=NC(=O)/C(=C/c3coc4ccc(O)cc4c3=O)C(=N)N12 | -22.3%
15 | CCNC(=O)c1cc2c(=O)n3cccc(C)c3nc2n(Cc2ccc(C)cc2)c1=N | -19.1%
16 | Cc1cc(=O)oc2cc(OC(=O)c3cncc(Br)c3)ccc12 | -11.8%
17 | CCN(CC)CCNC(=O)c1sc2nc(-c3ccccc3)cn2c1C | 10.8%
18 | CC1CCCCN1Cc1c(O)ccc2c(=O)c(-c3nc4ccccc4s3)coc12 (stereo not drawn) | -6.86%
19 | N#CC1=C(N)OC2=C(C(=O)CCC2)C1c1cc2c(cc1Br)OCO2 (stereo not drawn) | -8%

Row | SMILES | activity change, negative = cytotoxicity
20 | CCN(CC)Cc1c(O)c(Cl)cc2c(C)cc(=O)oc12 | -0.263%
21 | CCOC(=O)c1c(C)n(C)c2ccc(OCC(O)CN3CCC(C)CC3)cc12 (stereo not drawn) | 12.2%
22 | CCN1C=C(C(=O)OC)C(c2cccc(OC)c2OC)C(C(=O)OC)=C1 | -2.69%
23 | CN(C)CCOCCOc1ccc(Cl)c2ccccc12 | -24.5%
24 | O=C(O)c1ccc(-c2ccc(/C=C3\NC(=O)N(Cc4ccc(Cl)cc4)C3=O)o2)cc1 | -3.02%
25 | CC(=O)c1cc2c(ccc3ccccc32)oc1=O | -0.836%
26 | N#Cc1c(NCCCO)nc(NCc2ccccc2)c2c1CCN(Cc1ccccc1)C2 | -9.15%
27 | CCOc1ccc(NC(=O)CN(C)C(=O)CCCNC(=O)c2ccc(Cl)cc2)cc1OCC | -10.1%
28 | Cc1ccc(S(=O)(=O)c2cc3c(=O)n4ccccc4nc3n(C)c2=N)cc1 | -8.9%
29 | Cc1cccn2c(=O)c(/C=C(\C#N)C(=O)NC3CCS(=O)(=O)C3)c(N3CCC(C(N)=O)CC3)nc12 (stereo not drawn) | -17%
30 | O=C(/C=C/c1ccccc1)C1=C(O)C(=O)N(CCO)C1c1ccc2c(c1)OCO2 (stereo not drawn) | -12.3%
31 | CC(=O)c1cccc(-c2ccnc3c2CC(C(=O)NCc2ccc(F)c(F)c2)O3)c1 (stereo not drawn) | -11.2%
32 | COc1ccc(S(=O)(=O)N2CCCC2CNC(=O)C(=O)NC2CCCC2)cc1 (stereo not drawn) | -3.54%
33 | Cn1c(=N)c(S(=O)(=O)c2ccccc2)cc2c(=O)n3ccccc3nc21 | -19.3%
34 | Cc1cc(-c2nc3cccnc3s2)ccc1NS(=O)(=O)c1cccs1 | 2.17%
35 | COc1cccc2c(=O)c3c(cnn3C)n(C)c12 | -2.97%
36 | CCc1ccccc1S(=O)(=O)Cc1ccc(C(=O)N2CCN(c3ccccc3OC)CC2)o1 | -6.49%
37 | Cc1cccn2c(=O)c3cc(C(N)=S)c(=N)n(CCCN4CCOCC4)c3nc12 | 6.16%
38 | CCOCCCNc1nc2nc3ccc(C)cn3c(=O)c2cc1C(=O)NCC1CCCO1 (stereo not drawn) | -3.04%
